# Results filed as inconclusive are left out. The source made the active and inactive calls. How the source made its calls, unless noted: active means hit-call score of the fitted dose curve at least 0.9, where 1 is the maximum; inconclusive means response in the unintended direction; inactive means score below 0.9.
# What was measured:
# [1] = CCTE_Shafer_MEA_acute_per_network_burst_spike_number_std: CCTE's Neural Acute Assay for Standard Deviation of Number of Spikes in a Network Burst, Shafer Lab (AID 2284020; active means hit-call score of the fitted dose curve at least 0.9, where 1 is the maximum; inactive means score below 0.9;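 further: fitted for decrease in spike-number SD versus DMSO so actives lower it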)
# How it was run: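 Primary rat cortical neurons on 48-well MEAs (16 electrodes/well) recorded at DIV 13 or 15: 40-min baseline, then 40 min with compound (0.03-40 uM), 37 C. Value is percent change in SD of spikes per network burst, relative to DMSO.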
# [2] = CCTE_Shafer_MEA_acute_per_network_burst_electrodes_number_mean: CCTE's Neural Acute Assay for Mean Number of Electrodes in a Network Burst, Shafer Lab (AID 2284021; active means hit-call score of the fitted dose curve at least 0.9, where 1 is the maximum; inactive means score below 0.9;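 further: curves fitted for decreases only so hits reduce electrodes per burst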)
# How it was run: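 Rat primary cortical neurons on 16-electrode MEA wells were recorded 40 min at baseline on DIV 13 or 15, then 40 min after compound (0.03-40 uM), at 37 C. Value is percent change per well, fitted in loss direction versus DMSO.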
# [3] = CCTE_Shafer_MEA_acute_network_burst_percentage: CCTE's Neural Acute Assay for Percentage of Network Bursts, Shafer Lab (AID 2284022; active means hit-call score of the fitted dose curve at least 0.9, where 1 is the maximum; inactive means score below 0.9;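 further: curves fitted for loss so actives lower network burst percentage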)
# How it was run: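 Primary rat cortical neurons on 16-electrode MEA wells, treated on DIV 13 or 15 with compound (0.03-40 uM); 40-min baseline and 40-min post-exposure recordings at 37 C. Value is percent change in spikes within network bursts versus baseline, DMSO negative control.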
# [4] = CCTE_Shafer_MEA_acute_cross_correlation_HWHM: CCTE's Neural Acute Assay for Cross Correlation at Half Width at Half Maximum, Shafer Lab (AID 2284026; active means hit-call score of the fitted dose curve at least 0.9, where 1 is the maximum; inactive means score below 0.9;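 further: percent change per well from pre-dose baseline in spike cross-correlogram half width; hits are a decrease in cross-correlogram half width relative to DMSO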;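 on outcome: spontaneous network firing of rat primary cortical neurons on multiwell microelectrode arrays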)
# How it was run: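 Primary rat cortical neurons on 16-electrode MEA wells; 40-min baseline on DIV 13 or 15, then 40-min recording with compound (0.03-40 uM) at 37 C. HWHM of spike cross-correlogram expressed as percent change from baseline per well, DMSO reference.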
# [5] = CCTE_Shafer_MEA_acute_synchrony_index: CCTE's Neural Acute Assay for Synchrony, Shafer Lab (AID 2284027; active means hit-call score of the fitted dose curve at least 0.9, where 1 is the maximum; inactive means score below 0.9;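 further: network synchrony index of spontaneous spiking in primary rat cortical neurons on MEAs; fitted for loss of signal so actives lower synchrony relative to DMSO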)
# How it was run: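 Primary rat cortical neurons on 48-well MEAs, dosed at 0.03–40 uM on DIV 13 or 15. Spikes are recorded for 40 min at 37C before and after exposure, and synchrony index (0–1) is expressed as percent change from baseline per well.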
# [6] = CCTE_Shafer_MEA_acute_LDH: CCTE's Lactate Dehydrogenase Assay for Cytotoxicity in the Neural Acute Assay, Shafer Lab (AID 2284086);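 further: active means LDH release rises above DMSO vehicle level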
# How it was run: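 Medium from rat cortical neuron MEA cultures sampled right after the 40 min compound-exposure recording; released LDH measured by absorbance at 490 nm. Analyzed as signal gain relative to DMSO.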
# [7] = TAMU_PeakParms_SingleDonor1434_Chronotropy: Texas A&M University (TAMU) 1.5-hr Human Induced Pluripotent Stem Cell (iPSC)-derived Cardiomyocytes Calcium (Ca+2) Flux Assay for Cardiotoxicity: Chronotropy (changes in peak frequency) (AID 2284217; active means hit-call score of the fitted dose curve at least 0.9, where 1 is the maximum; inactive means score below 0.9); conditions: actives raise or lower the signal
# How it was run: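 iPSC-CMs, donor 1434; 4 conc (0.2–100 uM), 0.5% v/v DMSO, 90 min, 37C/5% CO2; Ca2+ flux fluorescence → peak.freq.avg; peak.freq.avg = 0 dropped; bidirectional fit vs DMSO; EC05 POD.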
# [8] = target: human Retinoic Acid Receptor gamma (RARg), RARG (gene 5916) (UniProt P13631); assay: ATG_RARg_TRANS: Attagene TRANS-FACTORIAL HepG2 Assay for human Retinoic Acid Receptor gamma (RARg) (AID 2283009)
# human Retinoic Acid Receptor gamma (RARg), RARG (gene 5916), sequence (P13631 whole entry, looked up, the tested form may be a part): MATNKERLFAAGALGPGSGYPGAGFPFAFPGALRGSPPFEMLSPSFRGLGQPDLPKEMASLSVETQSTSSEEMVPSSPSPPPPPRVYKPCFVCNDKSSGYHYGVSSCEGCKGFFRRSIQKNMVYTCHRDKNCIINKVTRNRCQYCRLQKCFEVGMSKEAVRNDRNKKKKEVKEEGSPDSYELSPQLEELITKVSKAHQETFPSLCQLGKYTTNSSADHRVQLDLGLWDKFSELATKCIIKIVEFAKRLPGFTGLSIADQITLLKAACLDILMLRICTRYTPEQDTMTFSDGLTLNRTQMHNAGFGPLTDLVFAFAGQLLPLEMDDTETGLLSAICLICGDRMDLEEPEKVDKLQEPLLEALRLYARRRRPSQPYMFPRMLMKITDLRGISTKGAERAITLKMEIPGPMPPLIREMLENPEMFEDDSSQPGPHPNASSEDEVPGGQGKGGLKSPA
# How it was run: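 HepG2 transiently transfected with GAL4-UAS reporter units and chimeric NR-Gal4 constructs; 24 h compound exposure. Reporter mRNA quantified by RT-PCR, FAM labeling, HpaI digestion and capillary electrophoresis; gain-of-signal versus DMSO.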
# [9] = target: Bile acid receptor (Homo sapiens) (UniProt Q96RI1); assay: OT_FXR_FXRSRC1_0480: Odyssey Thera (OT) 8-hour HEK293T Protein-Complementation Assay for Farnesoid X receptor/SRC-1 Co-activator (AID 2283383)
# Bile acid receptor (Homo sapiens), sequence (Q96RI1 whole entry, looked up, the tested form may be a part): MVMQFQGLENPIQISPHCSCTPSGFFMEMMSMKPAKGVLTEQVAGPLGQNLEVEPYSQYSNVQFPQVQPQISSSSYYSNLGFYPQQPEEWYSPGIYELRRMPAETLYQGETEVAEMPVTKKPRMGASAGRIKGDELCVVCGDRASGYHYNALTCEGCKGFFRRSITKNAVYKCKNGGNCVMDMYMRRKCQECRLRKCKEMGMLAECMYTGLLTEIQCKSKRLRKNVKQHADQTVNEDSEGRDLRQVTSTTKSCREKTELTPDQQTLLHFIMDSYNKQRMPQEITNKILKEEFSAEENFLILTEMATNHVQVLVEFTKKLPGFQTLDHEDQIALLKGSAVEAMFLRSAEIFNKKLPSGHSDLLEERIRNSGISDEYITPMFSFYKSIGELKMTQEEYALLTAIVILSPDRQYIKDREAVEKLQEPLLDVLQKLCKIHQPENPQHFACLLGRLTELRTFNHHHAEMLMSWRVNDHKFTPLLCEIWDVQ
# How it was run: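 HEK293T protein-fragment complementation assay: FXR and SRC-1 coactivator are fused to reporter fragments, and their interaction restores a fluorescent reporter. Readout was taken 8 h after dosing, with gain of signal fit relative to DMSO.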
# [10] = target: Bile acid receptor (Homo sapiens) (UniProt Q96RI1); assay: OT_FXR_FXRSRC1_1440: Odyssey Thera (OT) 24-hour HEK293T Protein-Complementation Assay for Farnesoid X receptor/SRC-1 Co-activator (AID 2283384)
# How it was run: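 HEK293T cells, 24 h after chemical dosing. FXR–SRC-1 coactivator interaction read as fluorescence from protein-fragment complementation of a split reporter. Gain of signal fitted against DMSO baseline.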
# [11] = CEETOX_H295R_OHPREG: CeeTox H295R High-throughput Steroidogenesis Assay for OH-Pregnenolone (OHPREG) (AID 2283434; active means hit-call score of the fitted dose curve at least 0.9, where 1 is the maximum; inactive means score below 0.9); conditions: actives raise or lower the signal
# How it was run: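 Human adrenal H295R cells were prestimulated 48 h with 10 uM forskolin, then exposed 48 h to chemical in 0.1% DMSO. Medium 17alpha-hydroxypregnenolone was quantified by HPLC-MS/MS after MTBE extraction; bidirectional fitting versus DMSO baseline.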
# [12] = CEETOX_H295R_OHPROG: CeeTox H295R High-throughput Steroidogenesis Assay for OH-Progesterone (OHPROG) (AID 2283435; active means hit-call score of the fitted dose curve at least 0.9, where 1 is the maximum; inactive means score below 0.9); conditions: actives raise or lower the signal
# How it was run: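 H295R adrenal cells prestimulated 48 h with 10 uM forskolin, then exposed 48 h to chemical (0.1% DMSO final). 17alpha-hydroxyprogesterone in medium quantified by HPLC-MS/MS; bidirectional fit versus DMSO, with MTT viability measured in the same wells.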
# PGR (gene 5241) = PGR (gene 5241) (UniProt P06401); assay: TOX21_PR_BLA_Followup_Antagonist_ratio: Tox21 HEK293 Progesterone Receptor (PR) Antagonism Beta-lactamase Follow-Up Assay, Ratio (AID 2283934)
# PGR (gene 5241), sequence (P06401 whole entry, looked up): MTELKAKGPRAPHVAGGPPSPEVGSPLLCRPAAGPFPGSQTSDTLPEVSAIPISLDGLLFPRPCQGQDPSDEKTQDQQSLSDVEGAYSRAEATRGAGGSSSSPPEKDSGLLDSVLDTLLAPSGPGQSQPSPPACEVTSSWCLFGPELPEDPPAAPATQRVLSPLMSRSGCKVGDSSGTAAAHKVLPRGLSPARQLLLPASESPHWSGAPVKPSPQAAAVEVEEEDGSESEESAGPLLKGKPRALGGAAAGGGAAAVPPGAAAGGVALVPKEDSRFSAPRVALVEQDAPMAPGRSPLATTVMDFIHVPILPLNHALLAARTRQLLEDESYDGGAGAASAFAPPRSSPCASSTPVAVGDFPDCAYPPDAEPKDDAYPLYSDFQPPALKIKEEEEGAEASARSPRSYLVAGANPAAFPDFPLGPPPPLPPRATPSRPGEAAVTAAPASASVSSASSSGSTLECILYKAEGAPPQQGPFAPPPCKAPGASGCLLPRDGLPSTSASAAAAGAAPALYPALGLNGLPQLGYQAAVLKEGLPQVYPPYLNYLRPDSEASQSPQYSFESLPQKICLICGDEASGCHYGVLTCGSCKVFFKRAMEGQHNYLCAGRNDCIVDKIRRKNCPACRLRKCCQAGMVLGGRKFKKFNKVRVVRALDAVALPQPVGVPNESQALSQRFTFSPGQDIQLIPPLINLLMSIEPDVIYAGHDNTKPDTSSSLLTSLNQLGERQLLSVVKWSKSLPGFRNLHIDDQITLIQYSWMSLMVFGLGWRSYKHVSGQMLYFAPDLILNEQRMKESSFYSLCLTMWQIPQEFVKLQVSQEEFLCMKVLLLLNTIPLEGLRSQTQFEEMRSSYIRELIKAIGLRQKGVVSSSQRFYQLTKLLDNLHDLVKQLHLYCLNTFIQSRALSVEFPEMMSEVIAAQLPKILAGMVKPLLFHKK
# How it was run: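 PR-UAS-bla HEK293T cells, 3,000/well in 2% charcoal-stripped FBS, given compound plus 1nM R5020 agonist for 16 hr at 37C. Beta-lactamase FRET substrate 2 hours, ratio cleaved/uncleaved fluorescence; viability by CellTiter-Glo in same wells.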
# [13] = TOX21_PR_BLA_Followup_Agonist_viability: Viability Assessment in the Tox21 HEK293 Progesterone Receptor (PR) Agonism Beta-lactamase Follow-Up Assay (AID 2283935);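 further: signal loss means lower viability so actives are cytotoxic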
# How it was run: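 PR-UAS-bla HEK293T cells in 2% charcoal-stripped FBS medium, plated 6 hr before compound addition, exposed 16 hr at 37C. Viability read by CellTiter-Glo ATP luminescence after 30 min at room temperature, in the same wells as the beta-lactamase readout.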
# [14] = TOX21_PR_LUC_Followup_Antagonist_viability: Viability Assessment in the Tox21 HEK293 Progesterone Receptor (PR) Antagonism Luciferase Follow-Up Assay (AID 2283940)
# How it was run: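 HEK293-PR-A-luc cells kept in charcoal-stripped FBS medium were plated 5 h before compound addition, then exposed 16 h at 37C; viability read as cellular ATP by luciferase luminescence, loss of signal indicating cytotoxicity.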
# [15] = TOX21_PR_LUC_Followup_Agonist_viability: Viability Assessment in the Tox21 HEK293 Progesterone Receptor (PR) Agonism Luciferase Follow-Up Assay (AID 2283941);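 further: loss of signal means cytotoxicity so actives lower viability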
# How it was run: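 HEK293-PR-A-luc cells, kept in 10% charcoal-stripped FBS medium, were treated with compounds for 16 h at 37C. Viability read as cellular ATP by luciferase-coupled luminescence; loss of signal indicates cytotoxicity.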
# [16] = target: human Caspase 5 (CASP5), CASP5 (gene 838) (UniProt P51878); assay: NVS_ENZ_hCASP5: NovaScreen (NVS) Enzymatic Assay for human Caspase 5 (CASP5) (AID 2283137)
# human Caspase 5 (CASP5), CASP5 (gene 838), sequence (P51878 whole entry, looked up): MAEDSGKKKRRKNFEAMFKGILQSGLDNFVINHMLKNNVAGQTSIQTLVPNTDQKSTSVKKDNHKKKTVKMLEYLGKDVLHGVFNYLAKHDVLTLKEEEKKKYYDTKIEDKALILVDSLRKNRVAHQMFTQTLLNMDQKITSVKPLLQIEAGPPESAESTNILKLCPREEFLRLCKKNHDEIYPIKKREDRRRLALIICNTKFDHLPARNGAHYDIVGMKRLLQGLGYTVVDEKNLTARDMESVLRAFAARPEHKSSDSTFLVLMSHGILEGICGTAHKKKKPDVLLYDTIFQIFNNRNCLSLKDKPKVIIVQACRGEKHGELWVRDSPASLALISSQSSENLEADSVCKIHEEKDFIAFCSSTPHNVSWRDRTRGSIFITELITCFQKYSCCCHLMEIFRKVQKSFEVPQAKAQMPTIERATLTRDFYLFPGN
# How it was run: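 Recombinant human caspase 5 expressed in E. coli, fluorogenic substrate, fluorescence read 2 h after dosing. Single-point 25 uM duplicate screen, then concentration-response to maximum 50 uM for actives; DMSO baseline.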
# [17] = target: human Ephrin type-A Receptor 1 (EphA1), EPHA1 (gene 2041) (UniProt P21709); assay: NVS_ENZ_hEphA1: NovaScreen (NVS) Enzymatic Assay for human Ephrin type-A Receptor 1 (EphA1) (AID 2283158);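 further: activity is signal loss versus DMSO meaning EphA1 kinase inhibition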
# human Ephrin type-A Receptor 1 (EphA1), EPHA1 (gene 2041), sequence (P21709 whole entry, looked up): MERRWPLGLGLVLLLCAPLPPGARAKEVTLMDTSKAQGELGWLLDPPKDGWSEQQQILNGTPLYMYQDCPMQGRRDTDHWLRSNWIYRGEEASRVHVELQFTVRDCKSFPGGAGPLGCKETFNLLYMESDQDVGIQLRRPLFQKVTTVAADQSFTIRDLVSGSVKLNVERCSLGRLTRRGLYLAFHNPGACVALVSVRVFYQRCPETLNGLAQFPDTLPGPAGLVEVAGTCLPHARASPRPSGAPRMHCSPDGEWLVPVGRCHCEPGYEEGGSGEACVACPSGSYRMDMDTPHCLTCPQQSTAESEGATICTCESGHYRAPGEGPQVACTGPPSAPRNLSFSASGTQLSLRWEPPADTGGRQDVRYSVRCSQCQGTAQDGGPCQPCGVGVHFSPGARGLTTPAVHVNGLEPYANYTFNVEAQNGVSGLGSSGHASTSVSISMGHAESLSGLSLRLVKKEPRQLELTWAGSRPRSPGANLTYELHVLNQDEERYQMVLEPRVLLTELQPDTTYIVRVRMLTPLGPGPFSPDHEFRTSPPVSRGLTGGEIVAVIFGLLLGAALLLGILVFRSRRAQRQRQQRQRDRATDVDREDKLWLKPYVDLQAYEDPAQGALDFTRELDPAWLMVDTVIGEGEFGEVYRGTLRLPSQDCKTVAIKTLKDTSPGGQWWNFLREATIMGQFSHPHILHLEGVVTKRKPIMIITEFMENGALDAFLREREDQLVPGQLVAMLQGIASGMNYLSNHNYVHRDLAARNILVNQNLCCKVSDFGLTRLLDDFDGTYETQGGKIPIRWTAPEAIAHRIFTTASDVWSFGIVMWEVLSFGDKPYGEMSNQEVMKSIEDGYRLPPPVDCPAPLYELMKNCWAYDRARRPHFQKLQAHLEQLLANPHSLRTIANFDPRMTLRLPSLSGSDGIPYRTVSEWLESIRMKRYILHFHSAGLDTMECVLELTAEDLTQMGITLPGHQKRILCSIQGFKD
# How it was run: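 Cell-free enzymatic assay with recombinant EphA1 and fluorescent substrate; product separated by electrophoretic mobility shift, fluorescence intensity read 1 hour after dosing. Loss of signal versus DMSO baseline; primary duplicate screen at 25 uM, actives followed to 50 uM top concentration.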
# [18] = target: human Retinoic Acid Receptor beta (RARb), RARB (gene 5915) (UniProt P10826); assay: ATG_RARb_TRANS: Attagene TRANS-FACTORIAL HepG2 Assay for human Retinoic Acid Receptor beta (AID 2283004)
# human Retinoic Acid Receptor beta (RARb), RARB (gene 5915), sequence (P10826 whole entry, looked up, the tested form may be a part): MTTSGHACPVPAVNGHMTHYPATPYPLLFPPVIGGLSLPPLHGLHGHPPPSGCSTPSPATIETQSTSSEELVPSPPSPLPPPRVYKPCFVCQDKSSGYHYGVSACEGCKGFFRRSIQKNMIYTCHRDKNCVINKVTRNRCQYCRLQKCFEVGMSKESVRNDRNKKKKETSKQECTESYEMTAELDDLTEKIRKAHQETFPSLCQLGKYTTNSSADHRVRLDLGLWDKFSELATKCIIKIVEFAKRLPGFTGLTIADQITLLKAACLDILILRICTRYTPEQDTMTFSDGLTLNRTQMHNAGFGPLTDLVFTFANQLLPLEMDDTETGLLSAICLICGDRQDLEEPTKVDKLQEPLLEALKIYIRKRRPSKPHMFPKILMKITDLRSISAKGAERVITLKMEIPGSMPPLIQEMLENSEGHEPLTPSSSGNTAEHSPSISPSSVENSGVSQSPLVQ
# How it was run: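 HepG2 cells transiently transfected with multiplexed GAL4-UAS reporter units expressing chimeric NR–Gal4 fusions; 24 h compound exposure. Reporter mRNA quantified by RT-PCR, 6-FAM labelling, HpaI digestion and capillary electrophoresis; gain-of-signal fitted against DMSO baseline.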
# [19] = target: human Phosphatase and Tensin Homolog (PTEN), PTEN (gene 5728) (UniProt P60484); assay: NVS_ENZ_hPTEN: NovaScreen (NVS) Enzymatic Assay for human Phosphatase and Tensin Homolog (PTEN) (AID 2283203)
# human Phosphatase and Tensin Homolog (PTEN), PTEN (gene 5728), sequence (P60484 whole entry, looked up): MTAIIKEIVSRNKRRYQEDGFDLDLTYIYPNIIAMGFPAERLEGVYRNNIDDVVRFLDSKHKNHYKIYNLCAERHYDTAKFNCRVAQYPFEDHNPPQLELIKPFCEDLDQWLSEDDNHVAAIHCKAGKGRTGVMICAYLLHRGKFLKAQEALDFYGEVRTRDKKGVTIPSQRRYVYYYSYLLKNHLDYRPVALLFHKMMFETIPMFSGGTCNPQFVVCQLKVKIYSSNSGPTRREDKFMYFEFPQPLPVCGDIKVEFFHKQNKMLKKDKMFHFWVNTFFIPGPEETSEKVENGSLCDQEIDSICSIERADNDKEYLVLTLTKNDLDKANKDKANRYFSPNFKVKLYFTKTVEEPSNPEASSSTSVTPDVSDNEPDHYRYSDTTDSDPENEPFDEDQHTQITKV
# How it was run: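 Cell-free recombinant human PTEN with fluorescent substrate; product separated by electrophoretic mobility shift and read by fluorescence 1 h after dosing. Primary screen in duplicate at 25 uM, actives followed in concentration series versus DMSO.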
smiles,measurement,setting,value
CC1(C)[C@H](C(=O)O[C@H](C#N)c2cccc(Oc3ccccc3)c2)[C@@H]1C=C(Br)Br,AC50,[1],642 nM (active)
same,outcome,[2],inactive
same,AC50,[3],639 nM (active)
same,AC50,[4],3.1 µM (active)
same,AC50,[5],866 nM (active)
same,outcome,[6],inactive
same,outcome,[7],inactive
O=C(NCNC(=O)NC1C(=O)NC(=O)N1CO)NC1C(=O)NC(=O)N1CO (stereo not given),outcome,[8],inactive
same,outcome,[9],inactive
same,outcome,[10],inactive
CC(=O)c1cc2c(cc1C)C(C)(C)C(C)CC2(C)C (stereo not given),outcome,[11],inactive
same,outcome,[12],inactive
same,AC50,PGR (gene 5241),5.67 µM (active)
same,outcome,[13],inactive
same,outcome,[14],inactive
same,outcome,[15],inactive
C[C@]12CCC(=O)C(O)=C1CC[C@@H]1[C@@H]2CC[C@]2(C)C(=O)CC[C@@H]12,AC50,PGR (gene 5241),11.3 µM (active)
same,outcome,[13],inactive
same,outcome,[14],inactive
same,outcome,[15],inactive
O=C1C=CC(=O)C=C1,AC50,[16],28.9 µM (active)
same,AC50,[7],50 µM (active)
Cc1ccc(C)c2ccccc12,outcome,[9],inactive
same,outcome,[10],inactive
CCC[N+](=O)[O-],AC50,[17],25 µM (active)
O=[N+]([O-])c1ccc(Cl)cc1,outcome,[17],inactive
CCOC(=O)COc1ccc(Cl)cc1Cl,outcome,[18],inactive
O=c1c2ccccc2c(=O)c2c1cc(Cl)c1[nH]c3c([nH]c12)c(Cl)cc1c(=O)c2ccccc2c(=O)c13,AC50,[16],0.296 µM (active)
same,outcome,[1],inactive
same,outcome,[2],inactive
same,outcome,[3],inactive
same,outcome,[4],inactive
same,outcome,[5],inactive
same,outcome,[6],inactive
Nc1c(Cl)c(Cl)c(Cl)c(Cl)c1Cl,outcome,[18],inactive
same,outcome,[8],inactive
C=CC(=O)OCCO,outcome,[11],inactive
same,outcome,[12],inactive
N#CSCSc1nc2ccccc2s1,outcome,[19],inactive
CC(C)(c1ccc(O)cc1)c1ccc(O)cc1,outcome,[19],inactive

# — PubChem BioAssay (EPA / NIEHS)
